Assay results reported in PubChem BioAssay.
Active and inactive are the calls of the source.

Key:
[1] = tested on: PRMT1 (protein arginine N-methyltransferase 1); experiment: small molecules binding arginine methyltransferase PRMT1 – biochemical, small-molecule microarray, 635 nm fluorescence, primary screen (AID 1088); settings: higher = more signal;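 further: binding of Prmt1 protein to compounds spotted on small-molecule microarray slides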
[2] = growth effects on S. cerevisiae YJM789 – YJM789 clinical isolate, OD600, 24 h, basal, primary screen (AID 1089); settings: higher = more signal, called active from +8 up or from −8 down;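 further: growth of clinical yeast isolate S. cerevisiae YJM 789 seeded 1000 cells per well; test concentration not given here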
[3] = S. pombe growth modifiers, basal conditions – strain 972, OD600, 24 h, no modulator, primary screen (AID 1090);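 further: basal condition with compound alone and no growth modifier present; test concentration not given here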; settings: S. pombe 972 growth, higher = more signal, called active from +8 up or from −8 down
[4] = budding yeast growth modifiers under rapamycin – strain BY4716, OD600, 96 h, primary screen (AID 1091); further: test concentration not given here; settings: S. cerevisiae BY4716 + rapamycin, higher = more signal, called active from +8 up or from −8 down
[5] = biological target: Torsin-1A-interacting protein 2 (Homo sapiens) (UniProt Q8NFQ8); experiment: small molecules binding lysate-expressed LULL1 – cell lysate, human LULL1 lysate, 635/667 nm fluorescence, primary screen (AID 1092); settings: small-molecule microarray, hLULL1 lysate binding, 635 nm fluorescence; higher = more signal;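 further: probe is lysate of COS7 cells overexpressing human LULL1; score merges per-feature 667 nm fluorescence with signal-to-noise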
Torsin-1A-interacting protein 2 (Homo sapiens), sequence (Q8NFQ8 whole entry, looked up): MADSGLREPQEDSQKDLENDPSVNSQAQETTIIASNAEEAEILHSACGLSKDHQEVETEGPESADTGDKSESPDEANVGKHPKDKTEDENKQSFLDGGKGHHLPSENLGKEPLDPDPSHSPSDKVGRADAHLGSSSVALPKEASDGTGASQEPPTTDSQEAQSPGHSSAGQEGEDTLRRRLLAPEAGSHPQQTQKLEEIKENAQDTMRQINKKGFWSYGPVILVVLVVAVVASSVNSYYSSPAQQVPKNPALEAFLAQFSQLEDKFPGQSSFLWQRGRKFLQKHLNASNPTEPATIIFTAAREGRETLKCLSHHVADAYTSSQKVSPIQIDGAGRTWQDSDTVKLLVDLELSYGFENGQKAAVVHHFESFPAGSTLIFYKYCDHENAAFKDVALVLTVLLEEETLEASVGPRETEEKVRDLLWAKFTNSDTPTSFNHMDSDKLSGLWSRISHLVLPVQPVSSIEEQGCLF

[6] = optical density change of DRC41 E. coli – strain DRC41, OD650, 24 h, E. coli filamentation project, primary screen (AID 1093);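 further: MC1000 strain lacking acrAB efflux and sulA so SOS filamentation is blocked; test concentration not given here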; settings: E. coli DRC41 growth, higher = more signal, called active from +8 up or from −8 down
[7] = probe aLefty2 binding to arrayed compounds – biochemical, biotinylated probe, 635/667 nm fluorescence, primary screen (AID 1094); settings: small-molecule microarray, higher = more signal;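 further: score merges spot fluorescence near 667 nm with spot signal-to-noise ratio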
[8] = tested on: Noggin (protein binding on small-molecule microarray); experiment: small molecules binding Noggin protein – biochemical, 635/667 nm fluorescence, primary screen (AID 1095); settings: 635 nm fluorescence, higher = more signal;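 further: score merges 667 nm feature fluorescence with signal to noise over triplicate slides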
[9] = biological target: Neurogenic locus notch homolog protein 3 (Homo sapiens) (UniProt Q9UM47); experiment: small molecules binding NOTCH3 protein – biochemical, 635/667 nm fluorescence, primary screen (AID 1096); settings: small-molecule microarray, 635 nm fluorescence, higher = more signal
Neurogenic locus notch homolog protein 3 (Homo sapiens), sequence (Q9UM47 whole entry, looked up): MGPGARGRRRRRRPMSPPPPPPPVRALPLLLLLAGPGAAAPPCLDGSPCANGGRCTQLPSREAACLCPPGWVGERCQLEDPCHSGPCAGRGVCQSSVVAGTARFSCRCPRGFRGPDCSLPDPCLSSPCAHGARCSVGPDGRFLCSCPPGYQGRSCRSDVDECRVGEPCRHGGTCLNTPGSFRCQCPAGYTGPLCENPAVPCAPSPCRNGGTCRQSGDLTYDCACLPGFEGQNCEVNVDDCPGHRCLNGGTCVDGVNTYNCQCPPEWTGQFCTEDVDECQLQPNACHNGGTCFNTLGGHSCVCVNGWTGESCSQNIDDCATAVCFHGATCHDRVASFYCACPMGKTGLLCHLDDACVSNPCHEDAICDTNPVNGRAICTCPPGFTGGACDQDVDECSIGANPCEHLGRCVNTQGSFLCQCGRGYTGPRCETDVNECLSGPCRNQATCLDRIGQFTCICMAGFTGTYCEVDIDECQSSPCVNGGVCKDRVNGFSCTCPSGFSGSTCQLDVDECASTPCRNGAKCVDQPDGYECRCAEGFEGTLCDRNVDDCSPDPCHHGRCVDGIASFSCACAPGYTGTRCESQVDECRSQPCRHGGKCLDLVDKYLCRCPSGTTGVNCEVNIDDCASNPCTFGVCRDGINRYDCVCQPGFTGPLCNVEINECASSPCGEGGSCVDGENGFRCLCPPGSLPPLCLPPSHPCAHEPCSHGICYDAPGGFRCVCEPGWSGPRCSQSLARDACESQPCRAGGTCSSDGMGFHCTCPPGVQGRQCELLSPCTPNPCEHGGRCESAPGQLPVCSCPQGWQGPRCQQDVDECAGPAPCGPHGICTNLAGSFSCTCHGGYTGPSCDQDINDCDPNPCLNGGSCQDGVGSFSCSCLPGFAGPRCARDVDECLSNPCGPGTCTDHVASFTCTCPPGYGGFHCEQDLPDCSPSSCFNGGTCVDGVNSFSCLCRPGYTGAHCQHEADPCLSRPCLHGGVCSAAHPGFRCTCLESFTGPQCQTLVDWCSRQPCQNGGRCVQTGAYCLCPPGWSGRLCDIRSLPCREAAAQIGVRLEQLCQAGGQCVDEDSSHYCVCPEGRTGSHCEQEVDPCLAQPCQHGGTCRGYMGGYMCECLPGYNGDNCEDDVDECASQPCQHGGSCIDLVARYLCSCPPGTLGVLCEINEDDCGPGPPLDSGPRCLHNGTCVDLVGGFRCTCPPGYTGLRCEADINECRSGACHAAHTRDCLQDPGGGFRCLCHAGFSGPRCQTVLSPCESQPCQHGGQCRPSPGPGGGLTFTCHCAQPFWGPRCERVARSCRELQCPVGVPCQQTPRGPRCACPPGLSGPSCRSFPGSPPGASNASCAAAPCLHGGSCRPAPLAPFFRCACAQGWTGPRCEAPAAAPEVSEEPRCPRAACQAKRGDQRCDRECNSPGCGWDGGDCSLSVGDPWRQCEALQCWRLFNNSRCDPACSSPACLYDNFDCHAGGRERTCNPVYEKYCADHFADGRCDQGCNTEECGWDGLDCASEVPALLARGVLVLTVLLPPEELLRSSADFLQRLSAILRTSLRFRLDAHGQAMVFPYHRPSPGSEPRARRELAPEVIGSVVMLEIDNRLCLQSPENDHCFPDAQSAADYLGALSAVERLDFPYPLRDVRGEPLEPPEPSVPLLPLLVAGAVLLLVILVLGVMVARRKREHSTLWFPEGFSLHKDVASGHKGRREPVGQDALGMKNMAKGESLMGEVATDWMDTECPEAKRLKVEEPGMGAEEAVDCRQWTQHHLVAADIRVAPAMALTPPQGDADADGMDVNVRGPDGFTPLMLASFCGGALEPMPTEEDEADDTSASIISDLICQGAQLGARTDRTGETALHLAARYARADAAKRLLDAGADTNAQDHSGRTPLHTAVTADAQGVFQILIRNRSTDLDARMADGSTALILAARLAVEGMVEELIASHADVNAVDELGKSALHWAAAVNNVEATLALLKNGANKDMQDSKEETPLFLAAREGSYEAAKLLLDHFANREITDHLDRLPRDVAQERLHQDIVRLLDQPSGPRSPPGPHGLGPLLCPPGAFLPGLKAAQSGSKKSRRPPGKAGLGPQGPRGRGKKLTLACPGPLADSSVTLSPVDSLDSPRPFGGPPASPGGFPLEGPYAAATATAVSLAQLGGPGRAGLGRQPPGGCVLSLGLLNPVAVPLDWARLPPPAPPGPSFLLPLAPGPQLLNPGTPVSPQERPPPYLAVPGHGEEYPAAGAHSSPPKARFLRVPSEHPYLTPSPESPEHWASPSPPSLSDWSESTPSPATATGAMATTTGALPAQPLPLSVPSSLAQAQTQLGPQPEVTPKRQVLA

[10] = probe aEGFR binding to arrayed compounds – biochemical, biotinylated probe, 635/667 nm fluorescence, primary screen (AID 1097); settings: small-molecule microarray, higher = more signal;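 further: probe is a biotinylated anti-EGFR antibody binding compounds printed on slides; score combines fluorescence near 667 nm and signal to noise of each spot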
[11] = tested on: Plasmodium falciparum Sir2 (PF13_0152, Sir2A); experiment: Plasmodium falciparum Sir2A binding compounds – biochemical, small-molecule microarray, 635 nm fluorescence, primary screen (AID 1098); settings: fluorescence 635 nm, higher = more signal;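 further: score merges spot fluorescence intensity with its signal-to-noise ratio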
[12] = probe aDKK1 binding to arrayed compounds – biochemical, biotinylated probe, 635/667 nm fluorescence, primary screen (AID 1099); settings: small-molecule microarray, higher = more signal;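 further: score merges 667nm spot fluorescence with signal to noise across triplicate slides; reference of the scale not given here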
[13] = probe aCHRDL2 binding to arrayed compounds – biochemical, biotinylated probe, 635/667 nm fluorescence, primary screen (AID 1100); settings: small-molecule microarray, higher = more signal
[14] = change in splice reporter luminescence, either direction, cell-based, HEK293, spliceosome inhibition project, primary screen (AID 1101); settings: HEK293 splicing luciferase reporter, 24 h, higher = more signal, called active from +8 up or from −8 down;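 further: HEK293 cells carrying a splicing-competent luciferase reporter gene; test concentration not given here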
[15] = biological target: Fibroblast growth factor 10 (Homo sapiens) (UniProt O15520); experiment: compounds binding fibroblast growth factor 10 – biochemical, small-molecule microarray, 635 nm fluorescence, primary screen (AID 1102); settings: FGF10 binding, fluorescence 635 nm, higher = more signal
Fibroblast growth factor 10 (Homo sapiens), sequence (O15520 whole entry, looked up): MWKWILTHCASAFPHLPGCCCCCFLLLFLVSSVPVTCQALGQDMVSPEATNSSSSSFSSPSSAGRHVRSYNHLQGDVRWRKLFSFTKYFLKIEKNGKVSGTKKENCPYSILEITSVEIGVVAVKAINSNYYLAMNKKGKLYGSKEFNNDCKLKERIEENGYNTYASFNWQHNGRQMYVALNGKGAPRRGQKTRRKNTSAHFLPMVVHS

[16] = tested on: glycogen synthase kinase-3 (GSK3A per assay name; protocol says GSK3B); experiment: compounds binding glycogen synthase kinase-3 – biochemical, small-molecule microarray, 635 nm fluorescence, GSK3A, primary screen (AID 1103); settings: fluorescence 635 nm, higher = more signal; further: the record names both GSK3A and GSK3B
[17] = biological target: Epidermal growth factor receptor (Homo sapiens) (UniProt P00533); experiment: compounds binding epidermal growth factor receptor – biochemical, small-molecule microarray, 635 nm fluorescence, primary screen (AID 1104); settings: EGFR binding, higher = more signal;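 further: score merges 667 nm emission intensity with spot signal to noise over triplicate slides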
Epidermal growth factor receptor (Homo sapiens), sequence (P00533 whole entry, looked up): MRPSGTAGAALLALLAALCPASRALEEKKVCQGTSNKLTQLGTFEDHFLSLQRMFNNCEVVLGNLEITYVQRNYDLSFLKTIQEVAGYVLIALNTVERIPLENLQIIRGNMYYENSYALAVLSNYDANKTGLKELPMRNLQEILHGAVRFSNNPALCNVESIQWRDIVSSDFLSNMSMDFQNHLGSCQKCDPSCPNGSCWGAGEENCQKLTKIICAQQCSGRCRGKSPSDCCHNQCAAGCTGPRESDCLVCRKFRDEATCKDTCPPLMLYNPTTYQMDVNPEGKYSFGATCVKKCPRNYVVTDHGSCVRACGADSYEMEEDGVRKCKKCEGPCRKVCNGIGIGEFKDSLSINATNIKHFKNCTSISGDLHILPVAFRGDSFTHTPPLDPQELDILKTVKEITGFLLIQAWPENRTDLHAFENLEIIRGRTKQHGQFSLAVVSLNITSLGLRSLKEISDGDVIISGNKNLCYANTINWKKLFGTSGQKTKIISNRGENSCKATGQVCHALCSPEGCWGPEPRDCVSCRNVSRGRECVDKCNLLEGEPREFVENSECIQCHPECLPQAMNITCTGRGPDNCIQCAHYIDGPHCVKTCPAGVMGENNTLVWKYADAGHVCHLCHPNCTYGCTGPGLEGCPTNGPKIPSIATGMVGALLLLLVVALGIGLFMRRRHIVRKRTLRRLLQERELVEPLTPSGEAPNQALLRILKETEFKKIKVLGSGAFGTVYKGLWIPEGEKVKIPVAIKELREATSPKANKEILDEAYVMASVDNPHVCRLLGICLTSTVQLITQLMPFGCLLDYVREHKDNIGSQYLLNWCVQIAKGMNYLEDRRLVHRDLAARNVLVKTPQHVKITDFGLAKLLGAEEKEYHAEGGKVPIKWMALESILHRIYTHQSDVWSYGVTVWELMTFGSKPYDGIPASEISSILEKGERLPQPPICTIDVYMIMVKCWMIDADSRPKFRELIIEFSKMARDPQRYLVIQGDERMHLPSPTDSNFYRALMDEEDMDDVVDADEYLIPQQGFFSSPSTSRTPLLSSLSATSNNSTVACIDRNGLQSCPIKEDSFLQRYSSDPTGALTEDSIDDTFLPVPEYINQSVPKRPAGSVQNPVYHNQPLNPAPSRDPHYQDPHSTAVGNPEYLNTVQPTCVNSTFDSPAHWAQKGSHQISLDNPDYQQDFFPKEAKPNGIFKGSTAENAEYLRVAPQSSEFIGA

[18] = biological target: Follistatin-related protein 3 (Homo sapiens) (UniProt O95633); experiment: compounds binding follistatin-related protein 3 – biochemical, small-molecule microarray, 635 nm fluorescence, primary screen (AID 1105); settings: FSTL3 binding, higher = more signal;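 further: score merges emission near 667 nm and signal to noise per printed spot across three slides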
Follistatin-related protein 3 (Homo sapiens), sequence (O95633 whole entry, looked up): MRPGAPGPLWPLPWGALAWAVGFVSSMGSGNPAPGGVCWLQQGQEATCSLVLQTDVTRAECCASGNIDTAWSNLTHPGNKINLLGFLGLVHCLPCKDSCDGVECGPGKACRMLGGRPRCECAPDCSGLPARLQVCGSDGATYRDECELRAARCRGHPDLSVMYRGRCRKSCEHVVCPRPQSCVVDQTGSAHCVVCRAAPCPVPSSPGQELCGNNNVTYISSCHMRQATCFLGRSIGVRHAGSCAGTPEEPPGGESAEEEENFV

[19] = biological target: Dickkopf-related protein 1 (Homo sapiens) (UniProt O94907); experiment: small molecules binding DKK1 protein – biochemical, small-molecule microarray, 635 nm fluorescence scan, primary screen (AID 1106); settings: higher = more signal;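 further: score merges emission near 667 nm with signal to noise over three replicate slides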
Dickkopf-related protein 1 (Homo sapiens), sequence (O94907 whole entry, looked up): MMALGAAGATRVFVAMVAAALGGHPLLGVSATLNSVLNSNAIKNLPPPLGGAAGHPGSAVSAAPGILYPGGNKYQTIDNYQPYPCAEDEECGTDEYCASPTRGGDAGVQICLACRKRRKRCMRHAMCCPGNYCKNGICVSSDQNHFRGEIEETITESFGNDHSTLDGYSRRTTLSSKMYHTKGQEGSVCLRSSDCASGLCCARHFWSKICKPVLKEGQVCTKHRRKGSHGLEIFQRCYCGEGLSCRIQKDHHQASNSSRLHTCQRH

[20] = tested on: Inhibin beta A chain (activin A); experiment: small molecules binding activin A – biochemical, small-molecule microarray, 635 nm fluorescence scan, primary screen (AID 1107); settings: INHBA, higher = more signal;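 further: mouse activin A protein probed at 4.33 µg/mL on printed slides; score merges bound-protein fluorescence near 667 nm with spot signal-to-noise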

SMILES | composite z-score [1] | z-score [2] | z-score [3] | z-score [4] | composite z-score [5] | z-score [6] | composite z-score [7] | composite z-score [8] | composite z-score [9] | composite z-score [10] | composite z-score [11] | composite z-score [12] | composite z-score [13] | z-score [14] | composite z-score [15] | composite z-score [16] | composite z-score [17] | composite z-score [18] | composite z-score [19] | composite z-score [20]
CN(C)C(=O)[C@@]1(Cc2ccccc2)COC(c2ccc(OCCCO)cc2)=N1 | 0.243 | -0.0054 (inactive) | -4.61 (inactive) | -1.59 (inactive) | 2.87 | 1.31 (inactive) | 0.137 | -0.955 | -0.451 | 0.0005 | 0.429 | -0.246 | -0.0283 | -0.781 (inactive) | -0.304 | 0.792 | 0.197 | -0.718 | -0.59 | -0.512
COc1ccc(NC(=O)O[C@H]2[C@@H]3OC(=O)[C@H](Cc4cccc(Br)c4)C/C=C/C[C@@H](Cc4cccc(Br)c4)C(=O)O[C@H]3[C@@H](OC)O[C@@H]2CO)cc1 | 1.06 | 0.337 (inactive) | 0.505 (inactive) | -0.127 (inactive) | 1.36 | 0.904 (inactive) | 0.123 | 0.331 | 0.656 | -0.067 | 1.31 | 0.13 | 0.387 | 0.044 (inactive) | 0.638 | 0.475 | 0.4 | 0.324 | 0.142 | 0.735
C=C(/C(=C/C[C@@H](OC(=O)c1ccncc1)c1cccc(OCCO)c1)c1cnc2ccccc2c1)C(C)C | 1.55 | -2.06 (inactive) | -1.77 (inactive) | 1.29 (inactive) | 2.03 | 0.915 (inactive) | -0.0042 | 1.27 | 1.02 | 0.074 | 0.198 | 0.0215 | 0.415 | -0.537 (inactive) | 1.5 | 1.18 | 0.922 | 1.51 | 0.858 | 1.52
O=C1N[C@@H](Cc2ccccc2)C(=O)N2[C@@H]1C[C@@H](C(=O)O)[C@H]2c1ccc(O)cc1 | 1.19 | -0.0447 (inactive) | -0.701 (inactive) | -0.54 (inactive) | 2.41 | 1.54 (inactive) | 0.391 | 1.5 | 1.11 | 0.335 | 1.31 | 0.731 | 0.707 | -0.485 (inactive) | 0.727 | 0.86 | 0.315 | 1.45 | 1.63 | 0.853
CCCCCCCCCCC(O)C1C=CC2C(=O)N(C)C(=O)C2N1Nc1cc(OC)c(OC)c(OC)c1 (stereo not given) | -0.415 | 0.692 (inactive) | 0.134 (inactive) | -1.17 (inactive) | 1.54 | -1.74 (inactive) | -0.161 | -1.3 | -0.713 | -0.189 | 1.05 | 0.571 | 0.858 | 0.271 (inactive) | -0.471 | -1.29 | -0.637 | -1.29 | -0.939 | 1.18
COC(=O)[C@@]1(Cc2ccc(F)cc2)[C@H]2c3cc(C(=O)N(C)C)n(Cc4ccc(O)c(OC)c4)c3C[C@H]2CN1C(=O)c1ccccc1 | 0.423 | 0.0973 (inactive) | -1.2 (inactive) | 0.485 (inactive) | 2.2 | 1.02 (inactive) | 0.0043 | 0.718 | 1.13 | 0.0977 | 0.472 | 0.0331 | 0.128 | -4.34 (inactive) | 0.448 | 0.538 | 0.269 | 0.0792 | 0.134 | 0.937
C=C(/C(=C/C[C@H](OC(=O)c1ccncc1)c1cccc(OCCO)c1)c1cnc2ccccc2c1)C(C)C | 1.54 | -25.3 (active) | -20.3 (active) | -4.3 (inactive) | 1.21 | -0.315 (inactive) | -0.115 | 1.85 | 1.07 | -0.0578 | 0.411 | -0.0011 | 0.454 | -1.46 (inactive) | 1.47 | 1.18 | 0.539 | 1.51 | 0.739 | 1.68
CCOC(=O)C[C@H]1[C@H](OC(=O)c2ccccc2-c2ccccc2)[C@@H](NC(=O)c2ccccc2)c2cc(OCCCO)ccc2N1C(=O)c1ccccc1 | 0.0302 | -0.0764 (inactive) | 0.587 (inactive) | 1.58 (inactive) | 1.22 | -1.11 (inactive) | -0.214 | 0.169 | 0.243 | -0.0726 | -0.242 | 0.0316 | -0.375 | 0.0178 (inactive) | 0.645 | 0.459 | -0.106 | 0.284 | 0.169 | 0.169
COCCOC(=O)N1C(=O)[C@@]2(c3cc(C#CCC(C(=O)OC)C(=O)OC)ccc31)[C@H](c1ccc(O)cc1)N1[C@H](c3ccccc3)[C@H](c3ccccc3)OC(=O)[C@H]1[C@@H]2C(=O)NC[C@H](O)c1ccccc1 | 1.38 | 0.326 (inactive) | -0.371 (inactive) | 0.875 (inactive) | 2.75 | 1.81 (inactive) | -0.0788 | 0.171 | 0.68 | 0.0153 | 0.542 | 0.362 | 0.181 | 0.579 (inactive) | 0.681 | 0.882 | 0.335 | 0.602 | 0.148 | 0.466
